# Assay results as given in PubChem BioAssay (NCI).
# The panel holds about 83,000 compounds, 20% with a hit somewhere; the sample as a whole holds those more often.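 A percent growth of 40 corresponds to 60% growth inhibition; 0 means no net growth; -100 means all cells died. Active threshold: below 10.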 A number with no mark means an inactive call. Active and inactive are the calls of the source.
# Tested on: 786-0 renal
# Assay: NCI-60 one-dose screen, 48 h (100 = growth as untreated, 0 = no growth, -100 = all killed)
# Details: 10 µM
row,Compound,growth
1,COc1ccc(-c2ccccc2)cc1C(=O)c1ccc(-c2ccccc2)cc1,77.4%
2,O=C1CC[C@@H](C(=O)N[C@H]2CSSC[C@@H](C(=O)N/C=C/c3ccc(O)cc3)NC(=O)[C@H](Cc3ccccc3)NC(=O)[C@@H]3CCCN3C(=O)[C@@H]3CCCN3C2=O)N1,118%
3,COc1ccc2nc(C)cc(Nc3ccc(Cl)cc3)c2c1,109%
4,CC(=O)OC1Oc2ccccc2-c2oc(=O)c(-c3cc(=O)oc4cc(O)ccc34)cc21 (stereo unspecified),80.4%
5,O=C(NCCc1nccs1)c1cnc2c(S)cccc2c1,47%
6,COc1ccccc1Cn1cc2c(c1-c1ccccc1)CCc1cnoc1-2,33.5%
7,FC(F)(F)c1ccc(-c2cnc(Cl)nc2NC2CCCCCC2)cc1,40.1%
8,C[C@]12CC[C@H]3[C@@H](CCC4=CC(=O)CC[C@@]43C)[C@@H]1CC[C@@H]2c1csc(N)n1,68.1%
9,COc1ccc(COC(=O)CC(C)C)cc1,94.4%
10,CCOC(=O)c1cc2c(n1Cc1ccccc1)-c1oncc1CC2,107%
11,CCCCCCCCCCCCCCCCCBr,104%
12,CS(=O)(=O)Nc1ccc([N+](=O)[O-])cc1Oc1ccccc1,98.4%
13,Oc1ccccc1-c1nnc(Cn2c(Cc3cccc4ccccc34)nc3ccccc32)o1,103%
14,O=NN(CC(=O)N/N=C/C=C\c1ccccc1)CC(=O)N/N=C/C=C/c1ccccc1,110%
15,O=C(OCc1ncc(-c2ccc(C(F)(F)F)cc2)c(NC2CCCCCC2)n1)c1c(F)c(F)c(F)c(F)c1F,74.3%
16,Cc1cc(O)c(C2=NN(c3ccc(S(N)(=O)=O)cc3)C(c3ccc(N(C)C)cc3)C2)c(C)c1Cl (stereo unspecified),95.6%
17,C=CCNC(=S)NN,98.4%
18,O=C(Nc1ccc(OS(=O)(=O)Cc2ccccc2)cc1)C12CC3CC(CC(C3)C1)C2,94.1%
19,Cc1cc(C(C)(C)CC(C)(C)C)ccc1OCCOCC[N+](C)(C)Cc1ccccc1,-19.4% (active)

row,Compound,growth
1,Oc1cc(O)c(Br)cc1Br,93.1%
2,C/C(=N/NC(=O)c1sc(=S)n(C)c1N)c1cc2cc(Cl)ccc2o1,106%
3,CCOC(=O)CSC(=S)SCC(=O)OCC,103%
4,Cc1c(C(=O)N[C@H](CO)Cc2ccccc2)[nH]c2ccc(Cl)cc2c1=O,96.4%
5,Cc1ccc2c(c1)-c1cc(C)nn1-c1ccc(C#N)cc1O2,86.4%
6,CCOC(=O)c1cc(-c2ccccc2)nc(N)n1,108%
7,COc1cccc2c1O/C(=C\c1ccc([N+](=O)[O-])s1)C2=O,103%
8,CCN(CC)CC(O)CNc1ccnc2cc(Cl)c(Cl)cc12 (stereo unspecified),86.1%
9,N#C/C(=C\N1C(=O)/C(=C/c2cccc([N+](=O)[O-])c2)SC1=S)c1nc2ccccc2s1,88.3%
10,COc1cc(/C=C/C(=O)c2cc(-c3ccccc3)ccc2O)cc(OC)c1OC,94%
11,Cc1cccc2c(Nc3ccc(NS(C)(=O)=O)cc3)c3ccc([N+](=O)[O-])cc3nc12,5.57% (active)
12,COc1ccc(/C=C2\SC(=S)N(CCCN3CCOCC3)C2=O)c(OC)c1,106%
13,Oc1ccc(/C=N\Nc2ccccn2)c(O)c1,-13.2% (active)
14,O=C(NCCCl)c1cc(Cl)cc(Cl)c1,102%
15,O=S(=O)(NCCO)c1ccc(OCCOc2ccc(S(=O)(=O)NCCO)cc2)cc1,96.9%
16,CCCCCCCCCCCCc1ccc(C(=O)/C=C/C(=O)O)cc1,-3.51% (active)
17,CCOC(=O)/C(C#N)=C(/C)C1CC1,103%
18,O=C1CC(c2cccc(-c3cccnc3)c2)=Nc2ccc(Br)cc2N1,1.54% (active)
19,COc1cc(NS(C)(=O)=O)ccc1Nc1c2ccc(Cl)cc2nc2c(OC)cccc12,-39.5% (active)

# Tested on: COLO 205 colon
# Assay: as above
# Details: 10 µM
row,Compound,growth
1,COc1ccc(-c2ccccc2)cc1C(=O)c1ccc(-c2ccccc2)cc1,82.5%
2,O=C1CC[C@@H](C(=O)N[C@H]2CSSC[C@@H](C(=O)N/C=C/c3ccc(O)cc3)NC(=O)[C@H](Cc3ccccc3)NC(=O)[C@@H]3CCCN3C(=O)[C@@H]3CCCN3C2=O)N1,102%
3,COc1ccc2nc(C)cc(Nc3ccc(Cl)cc3)c2c1,107%
4,CC(=O)OC1Oc2ccccc2-c2oc(=O)c(-c3cc(=O)oc4cc(O)ccc34)cc21 (stereo unspecified),101%
5,O=C(NCCc1nccs1)c1cnc2c(S)cccc2c1,-52.4% (active)
6,COc1ccccc1Cn1cc2c(c1-c1ccccc1)CCc1cnoc1-2,19.6%
7,FC(F)(F)c1ccc(-c2cnc(Cl)nc2NC2CCCCCC2)cc1,22%
8,C[C@]12CC[C@H]3[C@@H](CCC4=CC(=O)CC[C@@]43C)[C@@H]1CC[C@@H]2c1csc(N)n1,25.6%
9,COc1ccc(COC(=O)CC(C)C)cc1,109%
10,CCOC(=O)c1cc2c(n1Cc1ccccc1)-c1oncc1CC2,86.2%
11,CCCCCCCCCCCCCCCCCBr,106%
12,CS(=O)(=O)Nc1ccc([N+](=O)[O-])cc1Oc1ccccc1,99.7%
13,Oc1ccccc1-c1nnc(Cn2c(Cc3cccc4ccccc34)nc3ccccc32)o1,110%
14,O=NN(CC(=O)N/N=C/C=C\c1ccccc1)CC(=O)N/N=C/C=C/c1ccccc1,109%
15,O=C(OCc1ncc(-c2ccc(C(F)(F)F)cc2)c(NC2CCCCCC2)n1)c1c(F)c(F)c(F)c(F)c1F,59.2%
16,Cc1cc(O)c(C2=NN(c3ccc(S(N)(=O)=O)cc3)C(c3ccc(N(C)C)cc3)C2)c(C)c1Cl (stereo unspecified),76.2%
17,C=CCNC(=S)NN,107%
18,O=C(Nc1ccc(OS(=O)(=O)Cc2ccccc2)cc1)C12CC3CC(CC(C3)C1)C2,27.4%
19,Cc1cc(C(C)(C)CC(C)(C)C)ccc1OCCOCC[N+](C)(C)Cc1ccccc1,-81.6% (active)

row,Compound,growth
1,Oc1cc(O)c(Br)cc1Br,101%
2,C/C(=N/NC(=O)c1sc(=S)n(C)c1N)c1cc2cc(Cl)ccc2o1,104%
3,CCOC(=O)CSC(=S)SCC(=O)OCC,127%
4,Cc1c(C(=O)N[C@H](CO)Cc2ccccc2)[nH]c2ccc(Cl)cc2c1=O,104%
5,Cc1ccc2c(c1)-c1cc(C)nn1-c1ccc(C#N)cc1O2,66.3%
6,CCOC(=O)c1cc(-c2ccccc2)nc(N)n1,114%
7,COc1cccc2c1O/C(=C\c1ccc([N+](=O)[O-])s1)C2=O,67.3%
8,CCN(CC)CC(O)CNc1ccnc2cc(Cl)c(Cl)cc12 (stereo unspecified),78.1%
9,N#C/C(=C\N1C(=O)/C(=C/c2cccc([N+](=O)[O-])c2)SC1=S)c1nc2ccccc2s1,101%
10,COc1cc(/C=C/C(=O)c2cc(-c3ccccc3)ccc2O)cc(OC)c1OC,91.5%
11,Cc1cccc2c(Nc3ccc(NS(C)(=O)=O)cc3)c3ccc([N+](=O)[O-])cc3nc12,34.9%
12,COc1ccc(/C=C2\SC(=S)N(CCCN3CCOCC3)C2=O)c(OC)c1,108%
13,Oc1ccc(/C=N\Nc2ccccn2)c(O)c1,69.1%
14,O=C(NCCCl)c1cc(Cl)cc(Cl)c1,112%
15,O=S(=O)(NCCO)c1ccc(OCCOc2ccc(S(=O)(=O)NCCO)cc2)cc1,104%
16,CCCCCCCCCCCCc1ccc(C(=O)/C=C/C(=O)O)cc1,21.6%
17,CCOC(=O)/C(C#N)=C(/C)C1CC1,108%
18,O=C1CC(c2cccc(-c3cccnc3)c2)=Nc2ccc(Br)cc2N1,61.1%
19,COc1cc(NS(C)(=O)=O)ccc1Nc1c2ccc(Cl)cc2nc2c(OC)cccc12,34.3%
